Results filed as inconclusive are left out. Where a call stands in place of a potency, no number is given. The source made the active and inactive calls. Calls come from the whole dose curve; as a rule, active = well fitted curve in the direction sought with a large enough effect; inconclusive = small, poorly fitted or top-dose-only effect, or another doubt; inactive = no such curve, though single readings can be large; an effect the other way counts as inactive or inconclusive.

Assay [1] concerns the target Aldehyde dehydrogenase, mitochondrial (Homo sapiens) (UniProt P05091). Put plainly: qHTS for Inhibitors of the Aldehyde Dehydrogenase Family (ALDH2) Primary screen (AID 2061308). Note: nearly all actives have a fitted effect of over 55% in size. On the technique in general: qHTS replaces the single test concentration by a dilution series.
For assay [2], the target named is Retinaldehyde dehydrogenase 3 (Homo sapiens) (UniProt P47895). Put plainly: qHTS for Inhibitors of the Aldehyde Dehydrogenase Family (ALDH1A3) Primary screen (AID 2061315).

As for `CC(C)c1cc2c(N3CCN(C4=NCC(C)(C)S4)CC3)ncnc2s1`, the Potency entry in assay [1] and in assay [2] was “inactive” each time.

With `C[C@@H]1O[C@@H](OC2C(O[C@H]3[C@H](O[C@H]4CC[C@@]5(C)C(CC[C@]6(C)C5CC=C5C7CC(C)(C)CC(O)[C@]7(C)CC[C@]56C)C4(C)C)O[C@H](C(=O)O)[C@@H](O)[C@@H]3O)OC(CO)C(O)C2O)[C@H](O)[C@H](O)[C@H]1O` (some centres not stated), the Potency result in assay [1] and in assay [2] was “inactive” in each case.

For `CN1C(=O)N(c2cc(Cl)cc(Cl)c2)C(=O)[C@@]1(C)Cc1ccc(Br)cc1`, the Potency entry in assay [1] and in assay [2] was “inactive” in each case.

On to `CC(C(O)c1ccccc1)N(C)CCOC(c1ccccc1)c1ccccc1` (configuration not stated), for which the Potency entry in assay [1] and in assay [2] was “inactive” each time.

With `COc1cc(C)c(C(=O)NC2C(C)OC(OC3CCC(C)C4C3C=C(C)C3/C(C)=C\CC/C(C)=C/C5(C)C=C(C(=O)O)C(C)CC56OC(=O)/C(=C(\O)C34C)C6=O)C(O)C2(C)O)c(O)c1` (configuration not stated), the Potency result in assay [1] and in assay [2] was “inactive” in each case.

Take `COC(=O)C1=CO[C@@H](O[C@@H]2O[C@H](CO)[C@@H](O)[C@H](O)[C@H]2O)[C@@H]2[C@@H](C(=O)O)CC[C@H]12`: the Potency entry in assay [1] and in assay [2] was “inactive” each time.

In the case of `C[C@@H]1CC[C@@]2(OC1)O[C@H]1C[C@H]3[C@@H]4CC=C5C[C@@H](O)CC[C@]5(C)[C@H]4CC[C@]3(C)[C@H]1[C@@H]2C`, the Potency entry in assay [1] and in assay [2] was “inactive” each time.

Regarding `C=C(C)[C@@H]1CC[C@]2(C(=O)O)CC[C@]3(C)C(CCC4[C@]5(C)C(CC[C@]43C)C(C)(C)[C@@H](O)[C@@H]5C(=O)O)C12` (some centres not stated), the Potency entry in assay [1] and in assay [2] was “inactive” throughout.

In the case of `COc1ccccc1C(=O)Nc1cccc(NC(=O)c2cccc(C)c2)c1`, the Potency entry in assay [1] and in assay [2] was “inactive” throughout.

`O=C1OC(c2ccc(O)cc2)C(O)=C1Cc1ccccc1` (configuration not stated): the Potency result in assay [1] and in assay [2] was “inactive” throughout.

In the case of `C/C(=C/CO)CC[C@@H]1[C@@](C)(O)CCC2C(C)(C)CCC[C@]21C` (some centres not stated), the Potency entry in assay [1] and in assay [2] was “inactive” throughout.

For the compound `CC(=O)NC(C(=O)O[C@H]1CCC(C)(C)[C@@H]2CC=C3C(=O)OCC3(O)[C@@]12C)C(C)C` (some centres not stated), the Potency result in assay [1] and in assay [2] was “inactive” throughout.

In the case of `CC1(C)CC[C@]2(C(=O)OC3OC(CO)C(O)C(O)C3O)CC[C@]3(C)C(=CCC4[C@@]5(C)C[C@@H](O)[C@H](OC6OC(C(=O)O)C(O)C(O)C6O)C(C)(C)C5CC[C@]43C)[C@@H]2C1` (some centres not stated), the Potency entry in assay [1] and in assay [2] was “inactive” each time.

For the compound `COc1c2ccoc2nc2c(OC)c(O[C@@H]3O[C@@H](C)[C@H](O)[C@@H](O[C@@H]4O[C@H](CO)[C@@H](O)[C@H](O)[C@H]4O)[C@H]3OC(C)=O)ccc12`, the Potency result in assay [1] and in assay [2] was “inactive” throughout.

As for `COc1cc2c(cc1OC)CC(=O)N(CCCNC[C@H]1Cc3cc(OC)c(OC)cc31)CC2`, the Potency result in assay [1] and in assay [2] was “inactive” throughout.

Take `N#CCc1ccc(O)cc1O[C@@H]1O[C@H](CO)[C@@H](O)[C@H](O)[C@H]1O`: the Potency result in assay [1] and in assay [2] was “inactive” each time.

For the compound `CCC(C)/C=C(C)/C=C/C1=CC2=C(Cl)C(=O)C(C)(OC(C)=O)C(=O)C2=CN1C(CC(=O)O)C(=O)O` (configuration not stated), the Potency entry in assay [1] and in assay [2] was “inactive” throughout.

Regarding `C/C=C(\C)C(=O)OC[C@H]1O[C@H](O[C@H]2O[C@H](CO)[C@@H](OC(=O)/C(C)=C/C)[C@H](O)[C@H]2O[C@@H]2O[C@H](CO)[C@@H](O)[C@H](O)[C@H]2O)[C@H](O[C@@H]2O[C@H](CO)[C@@H](O)[C@H](O)[C@H]2O)[C@@H](O)[C@@H]1O`, the Potency entry in assay [1] and in assay [2] was “inactive” each time.

As for `O=C1NC2CCc3nc4ccccc4c(=O)n3C2=Nc2ccccc21` (configuration not stated), the Potency result in assay [1] and in assay [2] was “inactive” throughout.

With `C=C(CCC1C(C)(O)CCC2C(C)(C)C(O)CCC12C)C(O)CO` (configuration not stated), the Potency result in assay [1] and in assay [2] was “inactive” each time.

For the compound `C[C@H]1C[C@H]2[C@@H]3CCC4=CC(=O)C=C[C@]4(C)[C@@]3(F)[C@@H](O)C[C@]2(C)[C@@]1(O)C(=O)COP(=O)(O)O`, the Potency result in assay [1] and in assay [2] was “inactive” each time.

`CC1CCC(=O)CC(SCC(O)C(=O)O)CCC(=O)O1` (configuration not stated): the Potency entry in assay [1] and in assay [2] was “inactive” throughout.

`CC(C)c1ccc(CC(=O)N2CCC[C@@H](c3cccc(OC(C)(C)C(=O)O)c3)C2)cc1`: the Potency result in assay [1] and in assay [2] was “inactive” in each case.

Turning to `CCC(C)/C=C(C)/C=C/C1=CC2=CC(=O)C3(C)OC(C)(O)C(C(=O)OC)C3C2=CO1` (configuration not stated), the Potency result in assay [1] and in assay [2] was “inactive” throughout.

`COc1cc(O)cc(C)c1C(=O)O[C@H]1[C@@H](OC(C)=O)[C@H](n2ccc(=O)[nH]c2=O)O[C@@H]1CO`: the Potency entry in assay [1] and in assay [2] was “inactive” in each case.

Take `C[C@H]1CC[C@@H]2N(C1)C[C@@H]1[C@H]([C@@H](O)[C@H](O)[C@]3(O)[C@H]1C[C@@]14OC5(O)[C@@H](C[C@@H](O)[C@@H]31)[C@]4(C)CC[C@@H]5O)[C@]2(C)O`: the Potency entry in assay [1] and in assay [2] was “inactive” throughout.

The record behind these values is PubChem BioAssay (NCATS).
